Source: PubChem
The full list was thinned out, with hits kept by preference.
NS1 inh = influenza NS1 inhibition. Potency, µM (titrated, usually from 46.1 µM), inactives show at the highest dose activity, positive = more growth. hit rate 0.4% among 270,000. AID 2326; calls by dose curve; further: actives are rising curves; nearly all actives have a fitted effect of over 50% in size
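S. cerevisiae expressing influenza A NS1, grown in glucose, washed, then diluted 1:100 into pH 6.0 -URA galactose medium with 23 nl compound. Growth recovery read as OD600; NS1-free strain serves as control.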
Cruzain noTriton = inhibitors of Trypanosoma cruzi cruzain without detergent | P25779 | purified cruzain, Z-FR-AMC fluorescence, no detergent | Potency, µM, without a hit: max response, negative = inhibition, most hits filed as inhibitors | hit rate 2.3% among 200,000;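 further: plate controls were enzyme without inhibitor for no effect and buffer without enzyme for full effect; nearly all actives have a fitted effect of over 40% in size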
Target sequence (P25779 123-467 limits assumed): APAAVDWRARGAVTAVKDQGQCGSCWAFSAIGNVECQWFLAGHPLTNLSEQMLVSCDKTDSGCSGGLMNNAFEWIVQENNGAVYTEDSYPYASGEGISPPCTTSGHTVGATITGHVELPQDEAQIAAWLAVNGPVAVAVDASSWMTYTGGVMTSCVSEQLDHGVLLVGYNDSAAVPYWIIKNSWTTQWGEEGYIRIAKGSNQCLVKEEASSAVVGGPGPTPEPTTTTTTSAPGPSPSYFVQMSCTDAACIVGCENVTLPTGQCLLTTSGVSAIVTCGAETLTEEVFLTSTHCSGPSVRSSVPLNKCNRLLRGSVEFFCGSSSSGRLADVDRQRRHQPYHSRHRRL
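Purified cruzain at 1.5 nM, pre-incubated 15 min with compound at room temperature in 100 mM sodium acetate pH 5.5, 5 mM DTT, 0.00005% Triton X-100. Reaction started with 2 uM Z-FR-AMC; AMC fluorescence increase over 60 s gives rate.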
Cruzain Triton = blocks cruzain activity in presence of Triton detergent; purified cruzain, Z-FR-AMC fluorescence, 0.01% Triton; Potency, µM, inactives show max response, negative = inhibition, actives largely listed as inhibitors; P25779; hit rate 0.43% among 200,000; AID 1478;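 further: plate controls were neutral wells for no effect and buffer without enzyme for full effect; nearly all actives have a fitted effect of over 40% in size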
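Enzyme 1.5 nM, Z-FR-AMC 2 uM, NaOAc 100 mM pH 5.5, DTT 5 mM, Triton X-100 0.01%; 15 min RT compound preincubation; kinetic ex360/em450, 60 s delta.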
The depositor's hits bear a star; ? = inconclusive; · = no result given. Unless noted, the call rests on the fitted dose curve; in most records, active means well fitted curve in the direction sought with a large enough effect; inconclusive means small, poorly fitted or top-dose-only effect, or another doubt; inactive means no such curve, though single readings can be large; an effect the other way counts as inactive or inconclusive. Potency means the concentration at half of the fitted maximal effect.

SMILES | NS1 inh | Cruzain noTriton | Cruzain Triton
Cc1cccc(C)c1N | · | -3.3% | 1.3%
Cc1ccc(CNC(=O)c2c(C)oc3nc(C)nc(N4CCOCC4)c23)cc1 | · | -11.1% | 0.2%
Cc1cc(C(=O)COC(=O)Cc2n[nH]c(=O)c3ccccc23)c(C)n1-c1ccc2c(c1)OCO2 | 14.3% | 25.1µM* | -1.8%
Cc1cc(C(=O)Nc2sc3c(c2C#N)CCC(C)C3)no1 (stereo not given) | -6.1% | -7.0% | -1.7%
CCOc1ccc(CCNC(=O)C2CCN(c3nnc(-n4cccc4)s3)CC2)cc1 | 5.2% | 15.8µM* | -1.2%
O=C(Nc1nc(-c2ccccc2)cs1)C1c2ccccc2Oc2ccccc21 | 1.9% | 20µM* | 4.6%
CCNc1ncc2nc(-c3ccc(F)cc3)c(=O)n(Cc3ccc(F)cc3)c2n1 | · | 9.7% | -2.1%
Cc1ccccc1CN1C(=O)c2ccccc2Sc2ccc(C(=O)NCc3ccccc3)cc21 | · | 31.6µM* | 0.6%
CSc1nc(NC(C)C)nc(NC(C)C)n1 | · | -8.1% | 2.6%
COC(=O)NC(/C=C/c1ccccc1)C(C(C)=O)C(=O)OC (stereo not given) | · | -1.6% | 3.1%
CCOC(=O)C(Cc1ccccc1)C(=O)Nc1ccc(NC(=O)C(Cc2ccccc2)C(=O)OCC)cc1 (stereo not given) | 9.1% | 7.94µM* | -2.0%
Cc1ccc2nc(-c3ccc(NC(=O)COC(=O)c4ccc(Br)o4)cc3)sc2c1 | 7.2% | 12.6µM* | -0.9%
CCC(C)C(=O)Nc1nc(C)c(-c2csc(Nc3cc(Cl)ccc3OC)n2)s1 (stereo not given) | ? | -15.7% | 1.4%
COc1ccc(/C=C2\SC(=O)N(CCNC(=O)C3CCN(S(=O)(=O)c4cccs4)CC3)C2=O)cc1 | -9.1% | 0.8% | -6.4%
O=c1c2ccccc2c2c(O)nc(-c3ccccc3)n2n1Cc1ccccc1 | 3.3% | 3.98µM* | 0.7%
NS(=O)(=O)c1ccc(CCNc2nc3c(-c4cccc(F)c4)nnn3c3ccccc23)cc1 | 0.3% | 20µM* | 1.5%
Cc1c(OC(C)C(=O)NCC(O)c2ccccc2)ccc2c3c(c(=O)oc12)CCC3 (stereo not given) | -14.7% | · | ·
COc1cccc(-n2c(C)nc3c(cnn3-c3ccc(C)c(C)c3)c2=O)c1 | · | 9.6% | -9.1%
CCCCOc1ccc(C(=O)Nc2onc3c2CCCC3)cc1 | · | -11.3% | -11.5%
CC(C)(C)C1CCc2onc(C(=O)Nc3sc4c(c3C#N)CCCC4)c2C1 (stereo not given) | · | -5.4% | -9.5%
Cc1ccc(CNc2nc(N)c([N+](=O)[O-])c(Nc3cccc(F)c3)n2)cc1 | 0.1% | 20µM* | -0.6%
O=C(NC1CCS(=O)(=O)C1)c1ccc(-c2ccc(Br)cc2)o1 (stereo not given) | -10.0% | 11.8% | -4.4%
CCOc1cc(NC(=S)Nc2ccccc2)c(OCC)cc1NC(=O)c1ccc(OC)cc1 | ? | 15.8µM* | -2.8%
Cc1onc(-c2ccccc2)c1C(=O)Nc1sc2c(c1C#N)CCC2 | -14.9% | -20.7% | -5.2%
CC(C)CN(Cc1c(O)ccc2c3c(c(=O)oc12)CCC3)CC(C)C | -3.5% | -99.4% | 28.2µM*
SMILES | NS1 inh | Cruzain noTriton | Cruzain Triton
O=C(Cn1cc2c(n1)CCCC2)Nc1cc(C(F)(F)F)ccc1Cl | · | -0.8% | -3.6%
COc1cccc(Cn2c(=O)c(C)nc3cnc(OCc4ccccc4)nc32)c1 | · | 29.1% | -4.6%
CCc1nonc1NC(=O)c1oc2cc(C)c(C)cc2c1C | 3.7% | 0.2% | 0.7%
CCc1nnc(NC(=O)CSc2ncc(-c3ccccc3)[nH]2)s1 | 14.1% | -0.1% | 2.7%
CCc1ccc(-c2csc3ncn(CC)c(=O)c23)cc1 | -9.6% | · | ·
C[C@@]12CC[C@@H]3[C@H](CCC4=CC(=O)CC[C@]43C)[C@@H]1CC[C@@H]2C(=O)Cn1cnc2c(=S)nc[nH]c21 | ? | -7.0% | 3.2%
O=C(CSc1nc2ccccc2o1)N1c2ccccc2Sc2ccccc21 | -1.4% | ? | -2.4%
CC(=O)Nc1nc2ccccc2n1CCOc1ccccc1 | -11.4% | -6.8% | -0.1%
Cc1ccccc1OCc1nc2c3cnn(-c4cccc(F)c4)c3ncn2n1 | · | -15.1% | -1.2%
Cn1c(=O)c(-c2ccc(Cl)cc2)nc2cncnc21 | · | 1.3% | 5.8%
COc1cc(OC)c(N(C)S(=O)(=O)c2cccc(C(=O)OCC(=O)c3c[nH]c4ccccc34)c2)cc1Cl | ? | 10µM* | -1.1%
CC(C)CCn1c(SCC(=O)N2CC(=O)Nc3ccccc32)nc2scc(-c3cccs3)c2c1=O | 20.7% | 12.6µM* | -3.4%
